PubChem BioAssay AID1159580 (chemical genetic matrix, 2015)
The campaign covered roughly 5,500 compounds. About 2,000 (36%) were called active. About 18% were inconclusive and are not listed. Cut-off read from the data, not from the text of the source: active = normalized growth mostly below about 0.91 (no sharp cut-off); inconclusive = no clear call, values can overlap the other calls; inactive = mostly above about 0.92. The list shows a part of the results.

Assay: chemical genetic growth profiling, strain panel (AID 1159580);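 note: tested at 20 µM; growth read once vehicle control cultures reached saturation at 30 °C; 1 = growth at the plate median or of vehicle wells; lower values mean less growth of the strain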
Conditions: growth OD

Measured: normalized growth

NC(=O)c1ccccc1O
inactive: S. cerevisiae deletion strains, locus YJR066W, strain TOR1, stronger effect = lower value 0.999 | S. cerevisiae deletion strains, locus YKL009W, strain mrt4, stronger effect = lower value 1.01 | S. cerevisiae deletion strains, locus YKL068W, stronger effect = lower value 0.995 | S. cerevisiae deletion strains, locus YKL085W, strain MDH1 (second series), stronger effect = lower value 1 | S. cerevisiae deletion strains, locus YKL085W, strain MDH1, stronger effect = lower value 1 | S. cerevisiae deletion strains, locus YKL160W, strain elf1, stronger effect = lower value 0.985 | S. cerevisiae deletion strains, locus YKL190W, strain CNB1, stronger effect = lower value 0.998 | S. cerevisiae deletion strains, locus YKR001C, strain vps1, stronger effect = lower value 1 | S. cerevisiae deletion strains, locus YKR026C, strain gcn3, stronger effect = lower value 0.971 | S. cerevisiae deletion strains, locus YKR091W, strain srl3, stronger effect = lower value 0.971 | S. cerevisiae deletion strains, locus YLL001W, strain dnm1, stronger effect = lower value 0.909 | S. cerevisiae deletion strains, locus YLL026W, stronger effect = lower value 0.993 | S. cerevisiae deletion strains, locus YLL041C, strain sdh2, stronger effect = lower value 0.969 | S. cerevisiae deletion strains, locus YLR027C, strain aat2, stronger effect = lower value 0.981 | S. cerevisiae deletion strains, locus YLR039C, strain RIC1, stronger effect = lower value 1 | S. cerevisiae deletion strains, locus YLR058C, strain SHM2, stronger effect = lower value 1.01 | S. cerevisiae deletion strains, locus YLR102C, strain apc9, stronger effect = lower value 1.01 | S. cerevisiae deletion strains, locus YLR113W, strain HOG1, stronger effect = lower value 0.999 | S. cerevisiae deletion strains, locus YLR221C, strain rsa3, stronger effect = lower value 1.03 | S. cerevisiae deletion strains, locus YLR258W, strain gsy2, stronger effect = lower value 0.988 | S. cerevisiae deletion strains, locus YLR262C, strain YPT6 (second series), stronger effect = lower value 0.947 | S. cerevisiae deletion strains, locus YLR262C, strain YPT6, stronger effect = lower value 0.986 | S. cerevisiae deletion strains, locus YLR268W, strain sec22, stronger effect = lower value 1.04 | S. cerevisiae deletion strains, locus YLR320W, strain mms22, stronger effect = lower value 0.996 | S. cerevisiae deletion strains, locus YLR330W, strain CHS5, stronger effect = lower value 1.01 | S. cerevisiae deletion strains, locus YLR342W, strain FKS1 (second series), stronger effect = lower value 1.02 | S. cerevisiae deletion strains, locus YLR342W, strain FKS1, stronger effect = lower value 0.978 | S. cerevisiae deletion strains, locus YLR357W, strain rsc2, stronger effect = lower value 0.952 | S. cerevisiae deletion strains, locus YLR370C, strain arc18, stronger effect = lower value 0.964 | S. cerevisiae deletion strains, locus YLR371W, strain rom2, stronger effect = lower value 1.01 | S. cerevisiae deletion strains, locus YLR384C, strain iki3, stronger effect = lower value 0.963 | S. cerevisiae deletion strains, locus YLR418C, strain cdc73, stronger effect = lower value 1.02 | S. cerevisiae deletion strains, locus YML016C, strain PPZ1, stronger effect = lower value 1 | S. cerevisiae deletion strains, locus YML032C, strain rad52, stronger effect = lower value 1.01 | S. cerevisiae deletion strains, locus YML120C, strain ndi1, stronger effect = lower value 0.954 | S. cerevisiae deletion strains, locus YML124C, strain tub3, stronger effect = lower value 1.01 | S. cerevisiae deletion strains, locus YMR058W, strain fet3, stronger effect = lower value 0.987 | S. cerevisiae deletion strains, locus YMR078C, strain ctf18, stronger effect = lower value 1 | S. cerevisiae deletion strains, locus YMR125W, strain sto1, stronger effect = lower value 0.962 | S. cerevisiae deletion strains, locus YMR129W, stronger effect = lower value 0.974 | S. cerevisiae deletion strains, locus YMR205C, strain PFK2, stronger effect = lower value 0.978 | S. cerevisiae deletion strains, locus YMR223W, strain ubp8, stronger effect = lower value 0.988 | S. cerevisiae deletion strains, locus YMR231W, strain pep5, stronger effect = lower value 0.965 | S. cerevisiae deletion strains, locus YMR307W, strain GAS1, stronger effect = lower value 1.03 | S. cerevisiae deletion strains, locus YNL067W, strain RPL9B, stronger effect = lower value 0.99 | S. cerevisiae deletion strains, locus YNL071W, strain lat1, stronger effect = lower value 0.974 | S. cerevisiae deletion strains, locus YNL183C, strain NPR1, stronger effect = lower value 0.985 | S. cerevisiae deletion strains, locus YNL209W, strain ssb2, stronger effect = lower value 0.98 | S. cerevisiae deletion strains, locus YNL233W, strain BNI4, stronger effect = lower value 1 | S. cerevisiae deletion strains, locus YNL248C, strain rpa49, stronger effect = lower value 0.982 | S. cerevisiae deletion strains, locus YNL250W, strain rad50, stronger effect = lower value 1 | S. cerevisiae deletion strains, locus YNL271C, strain bni1, stronger effect = lower value 1.02 | S. cerevisiae deletion strains, locus YNL298W, strain CLA4, stronger effect = lower value 1.02 | S. cerevisiae deletion strains, locus YNL307C, strain MCK1, stronger effect = lower value 1.02 | S. cerevisiae deletion strains, locus YNL322C, strain KRE1 (second series), stronger effect = lower value 0.954 | S. cerevisiae deletion strains, locus YNL322C, strain KRE1, stronger effect = lower value 0.998 | S. cerevisiae deletion strains, locus YNR049C, strain mso1, stronger effect = lower value 0.974 | S. cerevisiae deletion strains, locus YNR052C, strain pop2, stronger effect = lower value 1.01 | S. cerevisiae deletion strains, locus YOL006C, strain TOP1, stronger effect = lower value 0.998 | S. cerevisiae deletion strains, locus YOL012C, strain htz1 1.16 | S. cerevisiae deletion strains, locus YOL147C, strain pex11, stronger effect = lower value 1.01 | S. cerevisiae deletion strains, locus YOR001W, strain rrp6, stronger effect = lower value 0.957 | S. cerevisiae deletion strains, locus YOR061W, strain CKA2, stronger effect = lower value 1 | S. cerevisiae deletion strains, locus YOR069W, strain VPS5, stronger effect = lower value 1 | S. cerevisiae deletion strains, locus YOR070C, strain gyp1, stronger effect = lower value 1 | S. cerevisiae deletion strains, locus YOR080W, strain dia2, stronger effect = lower value 0.981 | S. cerevisiae deletion strains, locus YOR083W, strain WHI5, stronger effect = lower value 0.957 | S. cerevisiae deletion strains, locus YOR106W, strain vam3, stronger effect = lower value 0.94 | S. cerevisiae deletion strains, locus YOR136W, strain idh2, stronger effect = lower value 0.989 | S. cerevisiae deletion strains, locus YOR144C, strain elg1, stronger effect = lower value 1 | S. cerevisiae deletion strains, locus YOR184W, strain ser1, stronger effect = lower value 0.895 | S. cerevisiae deletion strains, locus YOR231W, strain MKK1, stronger effect = lower value 1.03 | S. cerevisiae deletion strains, locus YOR265W, strain rbl2, stronger effect = lower value 0.98 | S. cerevisiae deletion strains, locus YOR270C, strain vph1, stronger effect = lower value 0.963 | S. cerevisiae deletion strains, locus YOR290C, strain snf2, stronger effect = lower value 0.999 | S. cerevisiae deletion strains, locus YOR316C, strain cot1, stronger effect = lower value 1 | S. cerevisiae deletion strains, locus YPL051W, strain arl3, stronger effect = lower value 1.01 | S. cerevisiae deletion strains, locus YPL078C, strain atp4, stronger effect = lower value 0.94 | S. cerevisiae deletion strains, locus YPL106C, strain sse1, stronger effect = lower value 0.936 | S. cerevisiae deletion strains, locus YPL240C, strain hsp82, stronger effect = lower value 0.977 | S. cerevisiae deletion strains, locus YPL241C, strain CIN2, stronger effect = lower value 1.01 | S. cerevisiae deletion strains, locus YPL256C, strain CLN2, stronger effect = lower value 1.05 | S. cerevisiae deletion strains, locus YPR119W, strain clb2, stronger effect = lower value 0.999 | S. cerevisiae deletion strains, locus YPR141C, strain kar3, stronger effect = lower value 1.01 | S. cerevisiae deletion strains, locus YPR163C, strain tif3, stronger effect = lower value 1.01 | S. cerevisiae deletion strains, locus YPR167C, strain met16, stronger effect = lower value 1.01 | S. cerevisiae deletion strains, strain wtn01, stronger effect = lower value 1.03 | S. cerevisiae strains, strain wild type, stronger effect = lower value 1.01
